Results reported in PubChem BioAssay AID1159580 (chemical genetic matrix, 2015).
The campaign covered roughly 5,500 compounds. About 2,000 (36%) were called active. Another 18% or so got no clear call; they are omitted. Rule as the data show it: active = normalized growth mostly below about 0.91 (no sharp cut-off); inconclusive = no clear call, values can overlap the other calls; inactive = mostly above about 0.92. Some of the results follow.

Experiment: chemical genetic growth profiling, strain panel (AID 1159580);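 also: tested at 20 µM; growth read once vehicle control cultures reached saturation at 30 °C; 1 = growth at the plate median or of vehicle wells; lower values mean less growth of the strain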
Conditions: S. cerevisiae deletion strains, growth OD

Measured: normalized growth

C1CNCCN1
inactive: locus YAL013W, strain DEP1, hits give low values 1.01 | locus YAL021C, strain ccr4, hits give low values 0.999 | locus YAL026C, strain drs2, hits give low values 1.02 | locus YAL030W, strain snc1, hits give low values 1.01 | locus YBL061C, strain skt5, hits give low values 1.02 | locus YBR009C, strain hhf1, hits give low values 1.01 | locus YBR021W, strain FUR4, hits give low values 0.979 | locus YBR023C, strain chs3, hits give low values 1.02 | locus YBR171W, strain sec66, hits give low values 1.02 | locus YBR229C, strain ROT2, hits give low values 0.997 | locus YBR231C, strain swc5, hits give low values 0.997 | locus YBR279W, strain paf1, hits give low values 1.01 | locus YCL011C, strain gbp2, hits give low values 1.01 | locus YCL016C, strain dcc1, hits give low values 1.01 | locus YCL029C, strain bik1, hits give low values 0.997 | locus YCL061C, strain MRC1, hits give low values 1 | locus YCL069W, strain vba3, hits give low values 1.01 | locus YCR088W, strain abp1, hits give low values 1.01 | locus YDL005C, strain med2, hits give low values 1.02 | locus YDL035C, strain GPR1, hits give low values 1.01 | locus YDL040C, strain nat1, hits give low values 1.01 | locus YDL074C, strain BRE1, hits give low values 1.03 | locus YDL101C, strain DUN1, hits give low values 1.02 | locus YDL134C, strain PPH21, hits give low values 1.01 | locus YDL185W, strain tfp1, hits give low values 1.02 | locus YDL192W, strain arf1, hits give low values 0.999 | locus YDR001C, strain nth1, hits give low values 1.01 | locus YDR069C, strain doa4, hits give low values 1.01 | locus YDR101C, strain arx1, hits give low values 0.987 | locus YDR137W, strain rgp1, hits give low values 1.03 | locus YDR150W, strain NUM1, hits give low values 1 | locus YDR159W, strain sac3, hits give low values 1.04 | locus YDR162C, strain NBP2, hits give low values 1.02 | locus YDR195W, strain ref2 1 | locus YDR297W, strain sur2, hits give low values 1.01 | locus YDR318W, strain mcm21, hits give low values 0.998 | locus YDR334W, strain swr1, hits give low values 1.01 | locus YDR335W, strain msn5, hits give low values 1.01 | locus YDR388W, hits give low values 0.996 | locus YDR392W, strain spt3, hits give low values 0.962 | locus YDR502C, strain sam2, hits give low values 0.999 | locus YEL003W, strain gim4, hits give low values 1.01 | locus YEL037C, strain rad23, hits give low values 1.01 | locus YEL061C, strain CIN8 (second series), hits give low values 1.01 | locus YEL061C, strain CIN8, hits give low values 1 | locus YER015W, strain faa2, hits give low values 0.999 | locus YER016W, strain bim1, hits give low values 0.999 | locus YER110C, hits give low values 0.988 | locus YER111C, strain swi4, hits give low values 1.02 | locus YER155C, strain BEM2 (second series), hits give low values 1 | locus YER155C, strain BEM2, hits give low values 1.01 | locus YER167W, strain BCK2, hits give low values 1.01 | locus YFR010W, strain ubp6, hits give low values 1.01 | locus YGL078C, strain dbp3, hits give low values 0.99 | locus YGL086W, strain mad1, hits give low values 0.996 | locus YGL167C, strain pmr1, hits give low values 1.02 | locus YGL173C, strain kem1, hits give low values 1.02 | locus YGL227W, strain vid30, hits give low values 1.01 | locus YGL240W, strain doc1, hits give low values 1.01 | locus YGL248W, strain PDE1, hits give low values 1 | locus YGL253W, strain hxk2, hits give low values 0.992 | locus YGR078C, strain PAC10, hits give low values 1 | locus YGR135W, strain pre9, hits give low values 1.01 | locus YGR229C, strain SMI1, hits give low values 1.02 | locus YGR252W, strain gcn5, hits give low values 0.948 | locus YHR013C, strain ard1, hits give low values 1.03 | locus YHR027C, strain rpn1, hits give low values 1.02 | locus YHR030C, strain SLT2, hits give low values 1.02 | locus YHR079C, strain IRE1 (second series), hits give low values 0.988 | locus YHR079C, strain IRE1, hits give low values 1.03 | locus YHR094C, strain hxt1, hits give low values 1 | locus YHR129C, strain ARP1, hits give low values 1.01 | locus YHR142W, strain chs7, hits give low values 1.02 | locus YHR200W, strain rpn10, hits give low values 1.01 | locus YIL066C, strain RNR3, hits give low values 1.01 | locus YIL073C, strain SPO22, hits give low values 0.983 | locus YIL125W, strain kgd1, hits give low values 1 | locus YIR030C, strain dcg1, hits give low values 1 | locus YJL092W, strain hpr5, hits give low values 1.01 | locus YJL095W, strain BCK1 (second series), hits give low values 1.02 | locus YJL095W, strain BCK1, hits give low values 1.01 | locus YJL115W, strain asf1, hits give low values 1.01 | locus YJL129C, strain trk1, hits give low values 1.01 | locus YJL134W, strain LCB3, hits give low values 1.01 | locus YJL154C, strain vps35, hits give low values 1.02 | locus YJL164C, strain tpk1, hits give low values 1.01 | locus YJL166W, strain qcr8, hits give low values 1.02 | locus YJL168C, strain set2, hits give low values 0.994 | locus YJL187C, strain SWE1 (second series), hits give low values 1.02 | locus YJL187C, strain SWE1, hits give low values 1.01 | locus YJR043C, strain POL32, hits give low values 1.01
